Test results reported in the supplement of paper PMC7156485.

What was measured:
Conditions in all cases: concentration: 10 µM; 24 h
HCC1569 [1] = assay: H1.0 immunofluorescence intensity relative to DMSO (% of DMSO); higher = stronger H1.0 induction
Method in brief: (§1)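 Cell number or H1.0 nuclear intensity appears as percent of the plate control, based on the median of replicates. Measurements came from HCC1569 and TDF cells exposed in triplicate to compounds at 10 µM for 24 h at 37 °C, then imaged in six fields per well at ×10. Positional effects were smoothed out of HCC1569 values.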

TDF [2] = assay: as above
Method in brief: as §1

HCC1569 [3] = assay: cell number relative to DMSO (% of DMSO); higher = more cells (less growth inhibition / toxicity)
Method in brief: as §1

TDF [4] = assay: as above
Method in brief: as §1

TDF [5] = assay: H1.0 immunofluorescence intensity relative to DMSO (% of DMSO); higher = stronger H1.0 induction, active = 120 or more
Method in brief: as §1

HCC1569 [6] = assay: H1.0 immunofluorescence intensity relative to DMSO (% of DMSO); higher = stronger H1.0 induction, active = 140 or more
Method in brief: as §1
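For H1.0 immunofluorescence intensity relative to DMSO in this document: TDF is a line of transformed human dermal fibroblasts of mesenchymal origin.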
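For cell number relative to DMSO in this document: TDF denotes transformed human dermal fibroblasts of mesenchymal origin.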

| SMILES | H1.0 immunofluorescence intensity (HCC1569 [1]) | H1.0 immunofluorescence intensity (TDF [2]) | cell number (HCC1569 [3]) | cell number (TDF [4]) | H1.0 immunofluorescence intensity (TDF [5]) | H1.0 immunofluorescence intensity (HCC1569 [6]) |
| --- | --- | --- | --- | --- | --- | --- |
| CC(=O)N[C@@H](CS)C(N)=O | 103 (inactive) | 96.2 (inactive) |  |  |  |  |
| O=C(O)Cc1sc(-c2ccccc2)nc1-c1ccc(Cl)cc1 [Fentiazac] |  |  | 91.8 | 107 | 89.6 (inactive) | 116 (inactive) |
| CC(C)CNCc1ccc(-c2ccccc2S(=O)(=O)N2CCCC2)cc1.Cl |  |  | 96 | 99.2 | 88.9 (inactive) | 100 (inactive) |
| S=C(NCc1ccc2c(c1)OCO2)N1CCN(c2ncnc3c2oc2ccccc23)CC1 |  |  | 65.5 | 72.6 | 103 (inactive) | 132 (inactive) |
| CCCCCC(=O)CCC1C(O)CC(O)C1CC=CCCCC(=O)O (stereo not drawn) [13,14-Dihydro-15-keto-prostaglandin F2a] |  |  | 99.9 | 94 | 90.1 (inactive) | 98.2 (inactive) |
| CC(=O)Oc1ccc(C(c2ccc(OC(C)=O)cc2)c2ccccn2)cc1 [Bisacodyl] |  |  | 94.2 | 102 | 86.4 (inactive) | 125 (inactive) |
| CC12CC3CC(C)(C1)CC(N)(C3)C2.Cl [Memantine.HCl] |  |  | 94.8 | 102 | 90.8 (inactive) | 100 (inactive) |
| CCCCCCCCCCCCCCCCCC(=O)O [Octadecanoic acid] |  |  | 102 | 101 | 104 (inactive) | 95.3 (inactive) |
| COc1cc2nc(N3CCN(C(=O)C4=CC5C=CC4CC5)CC3)nc(N)c2cc1OC (stereo not drawn) [Prazobind] |  |  | 101 | 102 | 95.3 (inactive) | 93.2 (inactive) |
| CCCCCCCC(=O)OCC(CO)OC(=O)CCCCCCC (stereo not drawn) [1,2-Dioctanoyl-SN-glycerol] |  |  | 98.8 | 101 | 92.3 (inactive) | 98.6 (inactive) |
